Laboratory results published in the supplement of paper PMC6555819.

Columns and labels:
Assay in all cases: PBM binding z-score (relative to random genomic background probes); higher = stronger binding; sequences stand for … in GC…GCGATTGACAGCGTAGAATGAAGG
[1] = system: FXR:RXRa (NR concentration 270 nM, RXRa partner concentration 90 nM)
In short: (§1)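 Antibodies against each partner of ligand-free nuclear receptor dimers (one per run) detected binding on custom Agilent 4×180K protein-binding microarrays after 1 h incubation. The double-stranded probes had 34-nt variable regions carrying direct-repeat seeds, single-nucleotide variants, half-site ablations and random human genomic background sequences. Binding z-scores, from regression-normalized fluorescence, use the random background probes as reference.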

[2] = system: LXRa:RXRa (NR concentration 270 nM, RXRa partner concentration 90 nM)
In short: as §1

[3] = system: LXRa homodimer (NR concentration 270 nM)
In short: as §1

[4] = system: LXRb:RXRa (NR concentration 270 nM, RXRa partner concentration 90 nM)
In short: as §1

[5] = system: LXRb homodimer (NR concentration 270 nM)
In short: as §1

[6] = system: PPARa:RXRa (NR concentration 270 nM, RXRa partner concentration 90 nM)
In short: as §1

[7] = system: PPARg:RXRa (NR concentration 180 nM, RXRa partner concentration 90 nM)
In short: as §1

[8] = system: PPARg:RXRa 270nM:90nM, anti-RXR (NR concentration 270 nM, RXRa partner concentration 90 nM)
In short: as §1

[9] = system: PPARg:RXRa 30nM:10nM, anti-RXR (NR concentration 30 nM, RXRa partner concentration 10 nM)
In short: as §1

[10] = system: PPARg:RXRa 90nM:30nM, anti-RXR (NR concentration 90 nM, RXRa partner concentration 30 nM)
In short: as §1

[11] = system: PPARg:RXRa DBDmut IVT, anti-RXR (DBD mutation: RXRa K156A/R161A, NR concentration 270 nM, RXRa partner concentration 90 nM)
In short: as §1

[12] = system: PPARg:RXRa IVT, anti-PPARg (NR concentration 270 nM, RXRa partner concentration 90 nM)
In short: as §1

[13] = system: PPARg DBDmut:RXRa IVT, anti-PPARg (DBD mutation: PPARg1 K132A/R137A, NR concentration 270 nM, RXRa partner concentration 90 nM)
In short: as §1

[14] = system: PPARg DBDmut IVT, anti-PPARg (DBD mutation: PPARg1 K132A/R137A, NR concentration 270 nM)
In short: as §1

[15] = system: PPARg homodimer (NR concentration 180 nM)
In short: as §1

[16] = system: PXR:RXRa (NR concentration 270 nM, RXRa partner concentration 90 nM)
In short: as §1

[17] = system: PXR homodimer (NR concentration 270 nM)
In short: as §1

[18] = system: RARa:RXR (NR concentration 270 nM, RXRa partner concentration 90 nM)
In short: as §1

[19] = system: RARa homodimer (NR concentration 270 nM)
In short: as §1

[20] = system: RARb:RXRa (NR concentration 270 nM, RXRa partner concentration 90 nM)
In short: as §1

Row | Sequence | PBM binding z-score [1] | PBM binding z-score [2] | PBM binding z-score [3] | PBM binding z-score [4] | PBM binding z-score [5] | PBM binding z-score [6] | PBM binding z-score [7] | PBM binding z-score [8] | PBM binding z-score [9] | PBM binding z-score [10] | PBM binding z-score [11] | PBM binding z-score [12] | PBM binding z-score [13] | PBM binding z-score [14] | PBM binding z-score [15] | PBM binding z-score [16] | PBM binding z-score [17] | PBM binding z-score [18] | PBM binding z-score [19] | PBM binding z-score [20]
1 | CGAACTAGGTCAAGGACACTGAATCTCCGCACGC | 3.6 | 2.34 | 0.392 | 1.61 | -0.129 | 4.59 | 7.39 | 6.12 | 3.48 | 5.6 | 8.19 | 8.2 | 2.38 | 0.508 | 1.58 | 1.44 | 0.0266 | 1.97 | 0.291 | 4.04
2 | GCATATAGGTAATACAAGGTGTAAGTCCGATTGT | 0.0456 | -0.21 | -0.0292 | -0.487 | -0.137 | 0.159 | 0.975 | 0.539 | 0.405 | 0.179 | 4.05 | 2.41 | 0.78 | 0.908 | 0.475 | -0.257 | -0.0468 | 0.0684 | 0.804 | -0.269
3 | GTATATAGGTAATACAAGGTGAAAGTCCGATTGT | 0.948 | 2.78 | 0.975 | 0.947 | 0.188 | 2.78 | 3.05 | 2.69 | 1.39 | 1.94 | 5.56 | 5.62 | 2.12 | 2.34 | 1.29 | 0.792 | 0.761 | 1.95 | 1.09 | 0.593
4 | CGTGCAAGGTCAAGGTCAGTGAAAGAGACTCGAA | 7.71 | 5.78 | 1.12 | 4.86 | 0.639 | 6.13 | 6.66 | 6.55 | 2.87 | 5.51 | 3.53 | 4.59 | 1.6 | -0.363 | 4.25 | 4.99 | 1.2 | 5.11 | 2.15 | 5.53
5 | TCATATAGGTAAAAGGTGCAAGTCGGTGTGGTAA | 1.29 | 1.09 | 0.188 | 1.25 | 0.0143 | 3.34 | 5.37 | 5.97 | 5.85 | 6.52 | 4.71 | 3.76 | 0.923 | 0.831 | 1.63 | 0.954 | 0.487 | 0.733 | 1.23 | 0.917
6 | ACTAGCAGGCCAAGGGTAACTCAAGATTAGTCCG | -0.105 | 0.773 | -0.457 | -0.0796 | -0.553 | 1.83 | 3.38 | 4.86 | 2.86 | 4.78 | 0.865 | 1.67 | -0.794 | -0.439 | 0.663 | -0.287 | -0.127 | 0.0162 | -0.543 | 0.971
7 | CCTAGCAGGCCAATCTGGGTAACTCAAGGCTTGA | -0.2 | -0.684 | -0.736 | -0.904 | -0.796 | 0.0569 | -0.0846 | -0.366 | -1.08 | -0.958 | 2.34 | 2.01 | -1.19 | -0.9 | -0.78 | -0.754 | -0.707 | -0.329 | -0.678 | -0.071
